Source: PubChem BioAssay
Calls of active or inactive are those of the source.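 The calls were made as follows, unless noted: active = inhibition at or above 50% at 10 µM; inactive = inhibition below 50%.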

Legend:
[1] = inhibitors of TNFa-induced NFkB p65 translocation, primary screen, imaging, HUVEC, MLSMR starter and 10KST1 sets (AID 438;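 active = inhibition above 20% together with a positive visual image hit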;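 also: compound added about 3h40 before a 20 min TNFalpha stimulation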;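 as to inhibition: signal is the nuclear over cytoplasmic p65 intensity ratio per well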); settings: HUVEC TNFa-induced p65 nuclear translocation; cell count: measured here: nuclei count (cytotoxicity indicator), at 2.08 µM; inhibition: at 2 µM, stronger effect = higher value, 0% TNFa-plus-vehicle, 100% no-TNFa wells
[2] = inhibitors of mutant huntingtin aggregation, primary screen, imaging, exon1htt(103Q)mCFP cells, high-content imaging (AID 483;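 active = visual image review flags a hit and inhibition of aggregation exceeds 20%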;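 also: compound exposure lasted 3 days before fixation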;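 as to nuclei count: percent of the per-plate median nuclei count of sample wells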); settings: exon1htt(103Q)mCFP cell line, aggregate imaging, at 2 µM; inhibition of aggregation: stronger effect = higher value; nuclei count: measured here: cell count, toxicity
[3] = inhibitors of E-selectin induction by TNFa, primary screen, imaging, HUVEC, immunofluorescence, MLSMR starter and 10KST1 sets (AID 487;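 active = visually confirmed hit in the image check and inhibition above 20%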;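 as to inhibition: signal is fraction of cell area covered by stained E-selectin grains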;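 as to nuclei count: 100% = median nuclei count of all wells on the same plate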); settings: HUVEC TNFalpha-induced E-selectin immunofluorescence imaging, at 2 µM; inhibition: stronger effect = higher value; nuclei count: measured here: cell number, toxicity
[4] = molecular target: Voltage-gated potassium channel subunit beta-2 (Rattus norvegicus) (UniProt P62483); assay: KvBeta enzyme negative modulators, primary screen, biochemical, NADPH fluorescence (AID 622;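 active = fluorescence slope higher than the sample average by over 3 SD, cut at about -0.22 in these data, passing the limit was not always enough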;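 also: slope of raw intensity against log time taken from 70 to 1610 s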); settings: recombinant KvBeta, 4-cyanobenzaldehyde reduction, at 10 µM, stronger effect = higher value
Sequence of Voltage-gated potassium channel subunit beta-2 (Rattus norvegicus) (P62483 whole entry, looked up): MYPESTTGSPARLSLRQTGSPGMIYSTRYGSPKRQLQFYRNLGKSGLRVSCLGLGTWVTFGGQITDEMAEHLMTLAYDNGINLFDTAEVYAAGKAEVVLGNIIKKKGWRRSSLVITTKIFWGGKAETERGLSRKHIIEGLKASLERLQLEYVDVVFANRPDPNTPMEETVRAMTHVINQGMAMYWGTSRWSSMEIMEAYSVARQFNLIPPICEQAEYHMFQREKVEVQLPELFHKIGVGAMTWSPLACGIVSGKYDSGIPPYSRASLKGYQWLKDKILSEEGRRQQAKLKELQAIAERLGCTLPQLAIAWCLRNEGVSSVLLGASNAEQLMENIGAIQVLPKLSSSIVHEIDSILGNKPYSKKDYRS

[5] = molecular target: Voltage-gated potassium channel subunit beta-2 (Rattus norvegicus) (UniProt P62483); assay: KvBeta positive modulators, primary screen, biochemical, NADPH fluorescence (AID 623;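 active = NADPH fluorescence slope more negative than the mean of all samples by about 3 SD, 99.7% confidence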;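 also: fluorescence intensity change per second fitted from 20 to 320 s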); settings: Recombinant KvBeta, NADPH fluorescence decrease slope, 10 min; at 10 µM; stronger effect = lower value
[6] = molecular target: Alpha-2C adrenergic receptor (Homo sapiens) (UniProt P18825); assay: modulators of alpha2C/GIRK thallium flux, primary screen, cell-based, HEK293 alpha2C/GIRK1/2 (AID 624;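 active = fluorescence slope after compound addition differing from the mean of all screened samples at 99.7% confidence, in either direction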;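 also: slope of fluorescence ratio to pre-addition baseline per second over 15 to 24 s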); settings: thallium flux BTC fluorescence, at 10 µM, actives lie on both sides
Sequence of Alpha-2C adrenergic receptor (Homo sapiens) (P18825 whole entry, looked up): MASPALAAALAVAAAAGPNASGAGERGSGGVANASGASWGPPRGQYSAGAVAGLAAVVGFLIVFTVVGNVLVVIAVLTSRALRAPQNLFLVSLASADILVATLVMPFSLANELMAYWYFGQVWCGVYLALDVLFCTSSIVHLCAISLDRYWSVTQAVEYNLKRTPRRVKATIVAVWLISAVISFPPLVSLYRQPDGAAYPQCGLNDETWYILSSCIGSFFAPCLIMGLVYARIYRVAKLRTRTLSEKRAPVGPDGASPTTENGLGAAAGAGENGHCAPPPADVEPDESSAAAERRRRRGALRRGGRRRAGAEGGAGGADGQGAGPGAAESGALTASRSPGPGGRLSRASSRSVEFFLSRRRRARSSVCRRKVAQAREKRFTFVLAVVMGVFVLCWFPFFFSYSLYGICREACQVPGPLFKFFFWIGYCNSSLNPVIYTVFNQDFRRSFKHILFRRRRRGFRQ

[7] = inhibitors of Sendai virus-induced IRF3 signaling, primary screen, TLR/RLR signaling modifier project, cell-based, Sendai virus stimulus, luciferase, 10K MLSCN set (AID 602276); settings: HEK293 RL24 IRF3 luciferase reporter, at 10 µM, stronger effect = higher value;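 also: firefly luciferase from ISG56 promoter only with Renilla not read in this screen; 0% = Sendai virus plus DMSO and 100% = medium plus DMSO without virus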
[8] = inhibitors of poly I:C-induced TLR3 signaling, primary screen, cell-based, poly I:C stimulus, luciferase, 10K MLSCN set (AID 602277;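 active = inhibition of the reporter signal at or above 50%; inactive = inhibition below 50%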); settings: HEK293-TLR3 RL24 IRF3 luciferase reporter, at 10 µM, stronger effect = higher value

Row | SMILES | cell count [1] | inhibition [1] | inhibition of aggregation [2] | nuclei count [2] [%] | inhibition [3] | nuclei count [3] [%] | fluorescence slope [4] | NADPH fluorescence slope [5] | slope [6] | inhibition [7] | inhibition [8]
1 | COc1ccc(C(=O)Nc2ccc(S(=O)(=O)NC(C)=O)cc2)cc1 | 568 | 2.4% (inactive) | 21.1% (inactive) | 92.1 | 9.3% (inactive) | 107 | -0.494 (inactive) | -2.4e-05 (inactive) | 0.00509 (inactive) | 10.3% (inactive) | 6.87% (inactive)
2 | CC(=O)c1n[nH]nc1NC(=O)c1ccccc1 | 574 | -25.8% (inactive) | -6.9% (inactive) | 100 | -46.6% (inactive) | 119 | -0.525 (inactive) | -2.5e-05 (inactive) | 0.00678 (inactive) | 4.32% (inactive) | -46% (inactive)
3 | CCOc1ccc(N(CC(=O)Nc2ccc(C)c(C)c2)S(=O)(=O)c2c(C)noc2C)cc1 | 713 | 0% (inactive) | -19.3% (inactive) | 86.1 | -29% (inactive) | 100 | -0.554 (inactive) | -7.2e-07 (inactive) | 0.00659 (inactive) | 13.3% (inactive) | 27.5% (inactive)
4 | c1cnc2c(SCc3ccc(-c4nnco4)cc3)cccc2c1 | 431 | 11.7% (inactive) | -3.7% (inactive) | 100 | -23.1% (inactive) | 107 | -0.586 (inactive) | -4.6e-06 (inactive) | 0.00482 (inactive) | -53.9% (inactive) | -92.3% (inactive)
5 | CC(C)OC(=O)c1ccc(NC(=O)C2C3CC4OC(=O)C2C4C3)cc1 (stereo not drawn) | 324 | -10.5% (inactive) | -9.4% (inactive) | 103 | -115% (inactive) | 151 | -0.327 (inactive) | -6e-05 (inactive) | 0.00657 (inactive) | -44.9% (inactive) | -88.7% (inactive)
6 | CCn1nc(CC(=O)Nc2nnc(CC(=O)N3CCCCC3)s2)c2ccccc2c1=O | 385 | 0.2% (inactive) | 2.9% (inactive) | 104 | -289% (inactive) | 95.9 | -0.437 (inactive) | -2.5e-05 (inactive) | 0.00348 (inactive) | 8.15% (inactive) | 25.2% (inactive)
7 | COCCN1CCN(c2c(C)c(C)nc3cc(-c4cccc(OC)c4)nn23)CC1 | 367 | -6.1% (inactive) | -9.2% (inactive) | 80.5 | -52.9% (inactive) | 106 | -0.567 (inactive) | -3.9e-05 (inactive) | 0.0105 (inactive) | 15.2% (inactive) | 16.1% (inactive)
8 | CCC(=O)Nc1c2c(nn1-c1ccccc1C)CSC2 | 592 | 8.9% (inactive) | -2.1% (inactive) | 114 | 31.2% (inactive) | 99.7 | -0.614 (inactive) | -1.7e-05 (inactive) | 0.00682 (inactive) | 14.2% (inactive) | 21.4% (inactive)
9 | O=C(NC1CCCC1)C(c1ccco1)N(Cc1ccccc1)C(=O)c1csnn1 (stereo not drawn) | 426 | 5.4% (inactive) | -6.3% (inactive) | 97.6 | -9.3% (inactive) | 107 | -0.582 (inactive) | -3.8e-05 (inactive) | 0.006 (inactive) | 17.4% (inactive) | 29.4% (inactive)
10 | COc1ccc(-c2cc(O)cc(O)c2)cc1 | 397 | -10.3% (inactive) | -11% (inactive) | 103 | -25% (inactive) | 98.8 | -0.49 (inactive) | -7.1e-05 (inactive) | 0.00555 (inactive) | -15.5% (inactive) | -88.2% (inactive)
11 | CCCCNC(=O)Cn1c(=O)n(C)c2ccccc21 | 600 | 6.9% (inactive) | -14.7% (inactive) | 111 | 35.9% (inactive) | 103 | -0.549 (inactive) | -6.8e-06 (inactive) | 0.00707 (inactive) | 9.9% (inactive) | 30% (inactive)
12 | CC(=O)NC(CCS(C)(=O)=O)C(=O)Nc1cccc2ccccc12 (stereo not drawn) | 667 | 3.9% (inactive) | 18.3% (inactive) | 100 | -7.5% (inactive) | 108 | -0.564 (inactive) | -3.4e-05 (inactive) | 0.006 (inactive) | 1.24% (inactive) | 31.9% (inactive)
13 | O=C(c1cnn2c(C(F)F)cc(C3CC3)nc12)N1CCOCC1 | 666 | -0.3% (inactive) | 3.1% (inactive) | 96.7 | -13.3% (inactive) | 94.3 | -0.376 (inactive) | 2.5e-06 (inactive) | 0.00295 (inactive) | 6.43% (inactive) | 18.5% (inactive)
14 | O=C(CN1CCCCCC1)OCCN=C1NS(=O)(=O)c2ccccc21 | 384 | -1.9% (inactive) | -3.1% (inactive) | 62.4 | -187% (inactive) | 133 | -0.599 (inactive) | -6.1e-06 (inactive) | 0.00669 (inactive) | 9.82% (inactive) | 8.03% (inactive)
15 | COc1ccc(C2(C(=O)N3CCCC3)CCOCC2)cc1OC | 352 | 5.5% (inactive) | -9.9% (inactive) | 97.5 | 30.4% (inactive) | 111 | -0.341 (inactive) | -1.4e-05 (inactive) | 0.00553 (inactive) | 2.28% (inactive) | 15.1% (inactive)
16 | CCOC(=O)C1CCN(C(c2cc3cc(C)cc(C)c3[nH]c2=O)c2nnnn2C2CCCCC2)CC1 (stereo not drawn) | 444 | -8.2% (inactive) | -7.5% (inactive) | 77.4 | -75.4% (inactive) | 159 | -0.625 (inactive) | -3.6e-06 (inactive) | 0.00591 (inactive) | 13.6% (inactive) | 38.3% (inactive)
17 | O=C(O)c1ccc2c3c(ncnc13)-c1ccccc1C2=O | 336 | -10.1% (inactive) | -50.8% (inactive) | 9.6 | -34.1% (inactive) | 93 | -0.155 (inactive) | -4.9e-06 (inactive) | 0.0028 (inactive) | 18.4% (inactive) | 26.7% (inactive)
18 | COc1ccc(-n2c(Cc3cccn3C)nnc2SCC(N)=O)cc1 | 531 | -4.4% (inactive) | 6.6% (inactive) | 63.8 | 1.4% (inactive) | 99.3 | -0.59 (inactive) | -3.3e-05 (inactive) | 0.00644 (inactive) | 17.9% (inactive) | 27.2% (inactive)
19 | COc1ccc(C)cc1S(=O)(=O)N1CCN(S(=O)(=O)c2cc(C)ccc2OC)CC1 | 427 | -0.2% (inactive) | -15.7% (inactive) | 97.4 | 17.9% (inactive) | 112 | -0.536 (inactive) | -3.9e-05 (inactive) | 0.00449 (inactive) | -3.93% (inactive) | 9.61% (inactive)
20 | Cc1cccc(C2CC(c3ccccc3)Nc3nc(N)nn32)c1 (stereo not drawn) | 626 | -3.4% (inactive) | 7.7% (inactive) | 114 | -47.9% (inactive) | 120 | -0.517 (inactive) | -5.7e-06 (inactive) | 0.00697 (inactive) | 9.21% (inactive) | 18.7% (inactive)
21 | COc1ccccc1OCCOc1ccccc1/C=N/n1cnnc1 | 375 | -3.8% (inactive) | -14.3% (inactive) | 94.1 | -66.6% (inactive) | 103 | -0.402 (inactive) | -2.8e-05 (inactive) | 0.00507 (inactive) | -3.21% (inactive) | -1.03% (inactive)
22 | Cc1cc(=O)[nH]c(SCc2nc3ncccn3c2Br)n1 | 636 | -2.4% (inactive) | -10.4% (inactive) | 76.5 | -32.2% (inactive) | 107 | -0.27 (inactive) | -6.4e-06 (inactive) | 0.00645 (inactive) | 8.84% (inactive) | 23.4% (inactive)
23 | COCCn1c(SCC(=O)Nc2cccc(OC)c2)nnc1-c1ccccc1 | 690 | 2.1% (inactive) | 6.3% (inactive) | 96.7 | -16% (inactive) | 117 | -0.492 (inactive) | -3.1e-05 (inactive) | 0.00579 (inactive) | -0.479% (inactive) | 19.1% (inactive)
24 | CCOC(=O)CNC(=O)CSc1nnnn1-c1cc(C)ccc1C | 355 | -3.6% (inactive) | 14.6% (inactive) | 89.4 | 51.5% (inactive) | 82 | -0.533 (inactive) | 3e-05 (inactive) | 0.00704 (inactive) | 4.69% (inactive) | 10.9% (inactive)
25 | CCOC(=O)c1sc2cccc(F)c2c1N | 546 | -17.8% (inactive) | 24.4% (inactive) | 102 | 4.5% (inactive) | 110 | -0.319 (inactive) | -7.4e-05 (inactive) | 0.00522 (inactive) | -3.55% (inactive) | -14.4% (inactive)
26 | CN(Cc1ccccc1)Cc1nc2c(c(=O)n(C)c(=O)n2C)n1Cc1ccc(Cl)cc1 | 346 | -7.7% (inactive) | 22.2% (inactive) | 72.4 | -32.1% (inactive) | 161 | -0.612 (inactive) | -1.8e-05 (inactive) | 0.00317 (inactive) | -1.93% (inactive) | 2.58% (inactive)
27 | COc1ccccc1NC(=O)N1CCN(c2ccccc2F)CC1 | 209 | 2.5% (inactive) | -10.6% (inactive) | 99.1 | -100% (inactive) | 102 | -0.388 (inactive) | -3.6e-05 (inactive) | 0.00564 (inactive) | 11.9% (inactive) | -4.11% (inactive)
28 | CCOC(=O)CN1CC23C=CC(O2)C(C(=O)Nc2ccc(C(C)=O)cc2)C3C1=O (stereo not drawn) | 813 | -6.9% (inactive) | -2.6% (inactive) | 127 | -18.4% (inactive) | 127 | -0.574 (inactive) | -2.3e-05 (inactive) | 0.00637 (inactive) | -3.34% (inactive) | 7.25% (inactive)
